Measured values: ChEMBL document CHEMBL4513216, “Probing the Open Global Health Chemical Diversity Library for Multistage-Active Starting Points for Next-Generation Antimalarials” (ACS Infect Dis, 2020)
Screen size: about 69,000 compounds; about 8,600 (12%) showed an effect of 50% or more. What follows is part of a selection rich in strong results, with near analogues and random picks from the rest.

tested on: Plasmodium berghei; test: Screen against P. berghei liver stage (PbLuc), transformed with Luciferase, at 10uM; format: functional, HepG2; details: tested at 10 uM

SMILES | INHIBITION [%]
O=C(C1CC(F)(F)C1)N1CC[C@H]2OCC[C@@]2(COCC2CC2)C1 | 39.3
CC(C)c1noc(CN2CCN(C(=O)c3ccncc3F)CC2)n1 | -29.1
CCNC(=O)[C@@H]1C[C@@H](N)CN1C(=O)c1[nH]c2ccccc2c1CC | 11.5
COc1ccc(F)c(-c2nccn2CCN2CCCC2)c1 | 18.2
COc1cc(-n2ccnc2-c2ccc(C(=O)O)s2)ccc1NC(C)=O | 17.5
CC(Nc1nc2c(cnn2C)c(=O)[nH]1)c1ccccn1 (configuration not stated) | 30.9
Cc1ccc(C(=O)N2CCc3ncc(Cn4cccn4)n3CC2)o1 | 16.4
Cn1cc(C(=O)N2CC[C@@H]3[C@@H]2CCN3Cc2cccnc2)cn1 | 10.8
CNc1ccnc(NCCSc2nccn2C)n1 | 44.3
CC(C)c1cc(C(=O)NCC2(C(N)=O)CCOCC2)nn1C(C)(C)C | 62.4
CCCN(CCc1ccccn1)C(=O)CCc1cnn(C)c1 | 65.2
CCOc1ccc(CN[C@@H]2COC[C@H]2c2ccc(F)cc2)cc1 | -16
Cc1cc(C)n(C2CN(CCC(N)=O)C2)n1 | -4.96
O=C(CN1CCCS1(=O)=O)Nc1ccc(OC2CCCC2)c(Cl)c1 | -6.94
Cn1c2ccccc2c2ncn(CCN3CCOCC3)c(=O)c21 | 63.6
O=C1CCCN1c1cccc(CNCc2nc(-c3ccco3)no2)c1 | -8
CCC[C@H]1CN(S(=O)(=O)N(C)Cc2ccccc2)C[C@@H]1N | 77.5
CCn1cc(CNc2ccc(F)c(F)c2)cn1 | -8
COCC(=O)N1CCOC2(CCCN(c3cnccn3)C2)C1 (configuration not stated) | 52.3
Cc1ccc(CN2CCCn3nnc(COCC4CC4)c3C2)s1 | 23.3
Cc1cc(C2CCCN2C(=O)NCc2c(C)cc(C)[nH]c2=O)on1 (configuration not stated) | 36.1
CCc1[nH]c2c(CNC(=O)C3CCC(=O)NC3)cc(C)cc2c1C (configuration not stated) | -8.75

SMILES | INHIBITION [%]
CN(Cc1cn2ccccc2n1)C1CCCN(c2cccnn2)C1 (configuration not stated) | 16.7
Cc1ccc(C(=O)N2CCOCC2C(N)=O)c(F)c1 (configuration not stated) | 54.5
Cc1csc(N2CCCN(C(=O)c3c(C)noc3C)CC2)n1 | -19.6
CN(C)C(=O)C1CCN(C(=O)c2c[nH]c3cc(Cl)ccc23)CC1 | -32.2
CC(=O)N(Cc1ncc(C)o1)C1CCN(CCOc2ccccc2)C1 (configuration not stated) | 8.31
Cc1occc1C(=O)N1CCO[C@H]2[C@H](Oc3cccnc3)CC[C@@H]21 | 18.6
COc1ccc(CCNC(=O)c2ccc(=O)n(C)c2)c(Cl)c1 | 1.74
CCOC(=O)[C@@H]1CN2CCNC[C@@H]2[C@H]1c1ccccc1 | 46.4
CN(Cc1nc(CC2CC2)no1)CC1Cc2ccccc2O1 (configuration not stated) | 12.6
COc1cccc(-c2ccnc3nc(N4CCCCC4)[nH]c(=O)c23)c1 | 14.3
CCN(CC)C(CNC(=O)c1c(C)noc1C(C)C)c1ccsc1 (configuration not stated) | 33.7
Cn1cc(CN2CC(C(=O)Nc3ccccc3)C3(CCOCC3)C2)cn1 (configuration not stated) | 48.2
CCCC(=O)N(CCCN1CCOCC1)c1nc2c(Cl)cccc2s1 | 71.4
CCN(CCO)C[C@@H]1CN(C(=O)c2ccc(C)s2)C[C@@H]1CO | 59.4
CC(C)N1CCCC(CN(C)c2ccc(Cn3ccnc3)cn2)C1 (configuration not stated) | -23.4
Cc1cc(C(=O)N2CCC3(CC2)c2nc[nH]c2CCN3CC(C)C)no1 | 20.4
CCc1nc2n(n1)CC(NCc1nc3ccccc3o1)CC2 (configuration not stated) | 11.9
CC(NC(=O)N1CCC2(C1)OCCO2)c1cccc(Cl)c1 (configuration not stated) | 5.58
c1cc(CNCC2CNc3ccnn3C2)cc(OC2CCCC2)n1 (configuration not stated) | 60.7
O=C1NC2(Cc3ccccc31)CN(CC1CCNC1)C2 (configuration not stated) | 46.6
O=C1CCC(C(=O)NCc2nn(-c3ccccc3)c3c2CCC3)CN1 (configuration not stated) | 41.9
Cc1cncc(C2CCN(C(=O)CCc3ccnn3C)CC2)n1 | 6.32

SMILES | INHIBITION [%]
FC(F)(F)c1cc(C2CCCN(c3ncccn3)C2)n2ccnc2n1 (configuration not stated) | 7.43
COc1ccccc1C(=O)N1CCN(C(=O)CCn2ccnc2)CC1 | -27.4
CCn1ncc(CN2CCN(C(=O)Cn3cc(Br)c(C)n3)CC2)c1C | 34
O=C(O)c1c(-c2cccnc2)ncc2c1CCN(Cc1cccnc1)C2 | 6.66
CC(C)c1cc(C(=O)NCC2CCCN(C(C)C)C2)n(C)n1 (configuration not stated) | 34.1
Cc1c(-c2ccccc2)ncn1CCCNc1cccnc1 | 22.7
Cc1csc(N2CCCN(C(=O)C3(C#N)CCCC3)CC2)n1 | -33.32
COc1ccccc1CN(C)c1nccc(-c2cn(C)nc2C)n1 | 82.3
CN1CCOC(C(=O)Nc2nnc(Cc3ccc(F)cc3)[nH]2)C1 (configuration not stated) | -2.71
O=C(NCCN1CCOCC1)c1cnc(-c2ccccc2F)s1 | 41.6
COCCC(=O)N1CCN(CC2CC2)c2nc(C)ccc2C1 | -7.24
COCCN1CCc2ncnc(OC(C)C)c2CC1 | 37.5
Cc1nc2c(N3CCN(CCO)CC3)nc(N)nc2n1C | 13.1
C[C@@H]1CN2C[C@H](O)CC2CN1Cc1ccc2nccnc2c1 (some centres not stated) | 28.5
CSCc1cc(F)ccc1CNC(=O)N1CCC[C@@H]1CO | 31.9
Cc1cc(SCC(N)=O)nc(-c2cccc(F)c2)n1 | 3.58
CN(C)CCN(Cc1cccc(F)c1)C(=O)c1ccc2nccn2c1 | 2.91
CC(=O)NCCCNC(=O)N1CCN(c2cc(F)ccc2F)CC1 | -15
O=C(NCC1CC1)Nc1ccc(OCC(F)(F)F)nc1 | 23.73
COCc1cc(N(C)Cc2cnccn2)nc(C(C)(C)C)n1 | 62
CCn1cc(CN2CCCN(C(=O)c3sccc3C#N)CC2)cn1 | 24
Cc1cc(N2CCN(c3nc4ccccc4cc3CO)CC2)nc(C)n1 | 48.8

SMILES | INHIBITION [%]
O=C(C1CCC1)N1CCC2(CCN(Cc3cccc(F)c3)CC2)CC1 | 45.7
Cc1csc([C@@H]2C[C@@H]3CCN(C(=O)c4cccn4C)C[C@H]3O2)n1 | 50.7
CN(C)c1nccc(C2CCN(C3CCCCC3O)CC2)n1 (configuration not stated) | 27.6
Cc1ccc(S(=O)(=O)Nc2ccc(=O)n(C)c2)c(Br)c1 | 77
Cc1nn(-c2ncnc3[nH]cnc23)c2c1C(C(C)(C)C)CC(=O)N2 (configuration not stated) | -4.35
O=C(NCc1nnc2n1CCCCC2)N(CC1CCOC1)C1CC1 (configuration not stated) | 55
O=C(Nc1cccnc1)[C@H]1C[C@@H]2CCN(c3nncs3)C[C@H]2O1 | -13.2
COCCNC(=O)c1nnn(Cc2ccccc2)c1OC | 19.3
COc1ccc2c(c1)C(C(=O)NCCN1CCNC1=O)CC(=O)N2 (configuration not stated) | 5.36
O=C1N(Cc2cccnc2)CCC12CCCN(c1ncccn1)C2 (configuration not stated) | 87.2
N#Cc1c2n(c3c(N)ncnc13)CCCCC2 | 44.4
CCc1ncncc1C(=O)NC1CCc2nc(C)cn2C1 (configuration not stated) | -53.5
CC(C)N(CC(=O)O)Cc1cccc(Br)c1 | 13.2
CN(C)C(=O)CN1C[C@H]2CCN(C(=O)c3ccccc3)CC[C@H]2S1(=O)=O | 44.2
COC(=O)c1ncccc1N1CCCC1 | -0.71
Cc1ccc(S(=O)(=O)N2CCN(CCCO)CC2)s1 | 30.1
CCCC(=O)N(C)c1cccc2ncccc12 | 77.8
CCC(C(=O)NCc1csc(N2CCOCC2)n1)n1cccn1 (configuration not stated) | 57.5
Cc1cnc(C)c(N2CCCC(CO)(Cc3ccccc3C)C2)n1 (configuration not stated) | 68.4
CCS(=O)(=O)CCCN1CCSCC1c1ccc(Cl)cc1 (configuration not stated) | 56.5
CCOC(=O)c1ccc(S(=O)(=O)NCc2cccnc2N(C)C)cc1 | 83.2
CCc1ncc(C(=O)c2ccc(OC)cc2)n1C | 54.2

SMILES | INHIBITION [%]
CC(SCc1ccc(Br)c2cccnc12)C(N)=O (configuration not stated) | 21.1
COC1CN(CCO)S(=O)(=O)c2ccccc21 (configuration not stated) | 35.1
COc1ccc2cc(C3CN(C(=O)CN4CCCC4)CCO3)ccc2c1 (configuration not stated) | 64.7
O=C(O)Cn1nc(C2CC2)c2c(-c3cccs3)ccnc21 | 11.6
O=S1(=O)NCC2(CCCN(Cc3cccnc3)C2)Oc2ncccc21 (configuration not stated) | 40.8
CN1CCC(c2nc3ccc(-c4ccccc4)cn3n2)CC1 | -15.7
CCC1(CC)CC(=O)N(CC(O)c2ccc(Cl)cc2)C1=O (configuration not stated) | 7.3
CCN(C(=O)Cc1ccc(NCc2ncc[nH]2)cc1)c1ccccc1 | 22.2
Cc1ccc(CNC(=O)c2cc(NC(=O)C3CC3)n(C)n2)o1 | -8.95
CN(C)CCNC(=O)c1sc2ccccc2c1C1CCC(CN)CC1 (configuration not stated) | -77.3
c1ccc(C2CN(C3CC3)CC3(CCN(Cc4cscn4)CC3)C2)cc1 (configuration not stated) | 70.1
CCCNS(=O)(=O)c1cc2c3c(c1)c(C)cc(=O)n3CCC2 | 22.85
COc1cccc(CN(C)c2ncc(C(N)=O)cc2Cl)c1 | 26.9
CCC(Nc1ccc(Oc2cccc(C#N)c2)cc1)C(N)=O (configuration not stated) | 39.7
COCC(=O)N1CCC2(CC1)CN(c1cncnc1)C(=O)CO2 | 24.1
Cc1nc(CN2CCc3nc(N4CCCC4)nc(NC(C)C)c3C2)cs1 | 67.4
CCn1ccnc1CN1CCN(CCOc2cccc(C#N)c2)CC1 | 23.2
CCC[C@H]1CN(S(C)(=O)=O)C[C@@H]1NC(=O)c1ccc(COC)cc1 | 23.9
NCc1ccnc(Oc2ccccc2)c1 | -18.5
